Measured values from the supplement of paper PMC13380429.

These compounds were tested on Vero E6 infected with SARS-CoV-2 (assay: morphology score (similarity to uninfected cells); higher = more like uninfected cells). Settings: 24 h.
Work on `CCOC(=O)C1=C[C@@H](OC(CC)CC)[C@H](NC(C)=O)[C@@H](N)C1` [oseltamivir-phosphate] (10 µM) yielded a morphology score of 0.239. `CCS(=O)(=O)N(C)[C@@H]1c2cc(C#N)ccc2OC(C)(C)[C@H]1O.CCS(=O)(=O)N(C)[C@H]1c2cc(C#N)ccc2OC(C)(C)[C@@H]1O` (racemic) [chromanol-(+/-)] (10 µM) was tested, and the morphology score was 0.241. `CN1CCN(c2cc(-c3ccccc3)nc(N)n2)CC1` (10 µM) showed a morphology score of 0.206. Compound `Oc1cc(O)c2cc(O)c(-c3cc(O)c(O)c(O)c3)[o+]c2c1` [delphinidin] (10 µM) has a morphology score of 0.115. `CC(C)N(CCC(C(N)=O)(c1ccccc1)c1ccccn1)C(C)C` (stereo unspecified) [disopyramide] (10 µM) showed a morphology score of 0.157. With `N=C(N)NN=C1C=CC(=NNC(N)=S)C=C1` [ambazone] (10 µM) the morphology score was 0.129. `O=[N+]([O-])c1cncn1CCN1CCOCC1` [nimorazole] (10 µM) showed a morphology score of 0.0962. `N=C1N[C@H]2[C@H](CS[C@H]2CCCCC(=O)O)N1` [2-iminobiotin] (10 µM) gave a morphology score of 0.0808. In the case of `Nc1ncnc2c1c(-c1cccc(OCc3ccccc3)c1)cn2C1CC(CN2CCCC2)C1` (stereo in doubt) (0.833333 µM), the morphology score is reported as 0.0762. `COc1ccc(COc2cc3oc(=O)c4cc(C(C)O)ccc4c3cc2OC)cc1` (stereo unspecified) [palomid-529] (10 µM) showed a morphology score of 0.0689. In the case of `Cc1ccc(-c2ccc(C)cn2)nc1` [abametapir] (10 µM), the morphology score is reported as 0.0247. `CCC[N+]12[C@H](O)[C@@H](CC)[C@@H]3C[C@H]1[C@@H]1N(C)c4ccccc4[C@]14C[C@H]2[C@@H]3[C@H]4O` [neo-gilurytmal] (10 µM) showed a morphology score of -0.0363. `CC(C)(C)NCC(O)c1ccccc1Cl` (stereo unspecified) [tulobuterol] (10 µM) showed a morphology score of -0.0152. `COC(=O)Nc1ccc2[nH]cc(CCNC(C)=O)c2c1` (10 µM) showed a morphology score of 0.0711. Compound `O=C(O)c1ccc(NC(=O)[C@H](Cc2ccc(O)cc2)NC(=O)c2ccccc2)cc1` [bentiromide] (10 µM) has a morphology score of 0.211. In the case of `CC[C@H](C)C[C@H](C)CCCCCCCCC(=O)N[C@H]1C[C@@H](O)[C@@H](NCCN)NC(=O)[C@@H]2[C@@H](O)CCN2C(=O)[C@H]([C@H](O)CCN)NC(=O)[C@H]([C@H](O)[C@@H](O)c2ccc(O)cc2)NC(=O)[C@@H]2C[C@@H](O)CN2C(=O)[C@H]([C@@H](C)O)NC1=O` [caspofungin] (10 µM), the morphology score is reported as -0.0128. In the case of `CC(=O)N1CCC(NC(=O)c2ccc(F)cc2)CC1` (10 µM), the morphology score is reported as 0.0529. `O=C(Nc1cc(Oc2cc(F)c(NC(=O)C3(C(=O)Nc4ccc(F)cc4)CC3)cc2F)ccn1)C1CC1` [altiratinib] (10 µM) was tested, and the morphology score was 0.122. Compound `CCc1ccc(CCOc2ccc(CC3SC(=O)NC3=O)cc2)nc1` (stereo unspecified) [pioglitazone] (10 µM) has a morphology score of 0.077. Compound `O=C1c2ccccc2S(=O)(=O)N1CCCCN1CCN(c2ncccn2)CC1` [ipsapirone] (10 µM) has a morphology score of -0.0209. `c1ccc(-c2nc(CN3CCN(c4ncccn4)CC3)c[nH]2)cc1` (10 µM) showed a morphology score of -0.0694. Compound `CCCCC#Cc1nc(NC)c2ncn([C@@H]3O[C@H](CO)[C@@H](O)[C@H]3O)c2n1` (10 µM) has a morphology score of 0.143. `CCOCc1nc2c(N)nc3ccccc3c2n1CC(C)(C)O` [resiquimod] (10 µM) gave a morphology score of 0.0727. In the case of `Cc1cc([N+](=O)[O-])ccc1NS(=O)(=O)c1cc(Cl)ccc1Cl` (0.833333 µM), the morphology score is reported as 0.153. `c1ccc(Cn2c(-c3ccc(OC[C@H](C4CCNCC4)n4c(-c5ccccc5)nc5ccccc54)cc3)nc3ccccc32)cc1` [deltarasin] (0.833333 µM) gave a morphology score of 0.147. For `Cn1ccc2cc3c(cc21)CCN3C(=O)Nc1cccnc1` (10 µM), the morphology score was 0.204.
